In PubChem BioAssay AID1159580 (chemical genetic matrix, 2015):
Hit rate of the full screen: of about 5,500 compounds, about 2,000 (36%) were called active. Inconclusive results (about 18%) are left out. Cut-off read from the data, not from the text of the source: active = normalized growth mostly below about 0.91 (no sharp cut-off); inconclusive = no clear call, values can overlap the other calls; inactive = mostly above about 0.92. Some of the results follow.

Experiment: chemical genetic growth profiling, strain panel (AID 1159580);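 note: tested at 20 µM; growth read once vehicle control cultures reached saturation at 30 °C; 1 = growth at the plate median or of vehicle wells; lower values mean less growth of the strain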
Conditions: S. cerevisiae deletion strains, growth OD
[1] = locus YAL013W, strain DEP1, stronger effect = lower value
[2] = locus YBR229C, strain ROT2, stronger effect = lower value
[3] = locus YDL101C, strain DUN1, stronger effect = lower value
[4] = locus YDR150W, strain NUM1, stronger effect = lower value
[5] = locus YEL061C, strain CIN8, stronger effect = lower value
[6] = locus YGR078C, strain PAC10, stronger effect = lower value
[7] = locus YHR030C, strain SLT2, stronger effect = lower value
[8] = locus YHR087W, strain rtc3, stronger effect = lower value
[9] = locus YJR043C, strain POL32, stronger effect = lower value
[10] = locus YJR075W, strain HOC1, stronger effect = lower value
[11] = locus YLR039C, strain RIC1, stronger effect = lower value
[12] = locus YLR058C, strain SHM2 (second series), stronger effect = lower value
[13] = locus YLR085C, strain ARP6, stronger effect = lower value
[14] = locus YLR262C, strain YPT6, stronger effect = lower value
[15] = locus YML094W, strain GIM5, stronger effect = lower value
[16] = locus YMR219W, strain ESC1, stronger effect = lower value
[17] = locus YMR263W, strain SAP30, stronger effect = lower value
[18] = locus YNL153C, strain GIM3, stronger effect = lower value
[19] = locus YNL298W, strain CLA4 (second series), stronger effect = lower value
[20] = locus YNL322C, strain KRE1, stronger effect = lower value
[21] = locus YNR030W, strain Alg12, stronger effect = lower value
[22] = locus YPL055C, strain LGE1, stronger effect = lower value
[23] = locus YPL241C, strain CIN2, stronger effect = lower value
[24] = locus YPR135W, strain CTF4, stronger effect = lower value

Measured: normalized growth

C/C(=N/NC1=NCCN1)c1ccc(F)cc1
inactive: [1] 1.01 | [2] 0.993 | locus YCL061C, strain MRC1, stronger effect = lower value 0.997 | [3] 0.979 | [4] 0.907 | [5] 1.01 | [6] 0.995 | [7] 1.01 | [8] 0.987 | [9] 1 | [10] 0.992 | locus YKL190W, strain CNB1, stronger effect = lower value 1.01 | [11] 1.04 | [12] 1.01 | [13] 0.996 | [14] 0.997 | [15] 0.996 | [16] 1 | [17] 0.998 | [18] 0.987 | [19] 1.02 | [20] 1 | [21] 1.01 | [22] 1.01 | [23] 1.03 | [24] 1.02

C/C(=N/OC(=O)c1ccc(Cl)cc1)c1ccc(F)cc1
active: [5] 0.889 | [7] 0.448 | [9] 0.914 | [10] 0.847 | [11] 0.515 | [13] 0.598 | [14] 0.462 | [15] 0.809 | [18] 0.908 | [21] 0.879 | locus YOL006C, strain TOP1, stronger effect = lower value 0.467 | [22] 0.811 | [23] 0.829
inactive: [1] 0.946 | [2] 0.96 | [3] 0.952 | [4] 0.913 | [6] 0.961 | [8] 0.953 | [12] 0.982 | [16] 0.957 | [17] 0.939 | locus YNL128W, strain TEP1, stronger effect = lower value 0.943 | [19] 0.85 | [20] 0.975 | [24] 0.763

N/C(=N/OC(=O)c1ccc(Cl)cc1)c1ccc(F)cc1F
active: locus YDL132W, strain cdc53, stronger effect = lower value 0.879 | locus YDL214C, strain PRR2, stronger effect = lower value 0.559 | locus YDR054C, strain cdc34, stronger effect = lower value 0.871 | locus YDR477W, strain SNF1, stronger effect = lower value 0.491 | locus YER123W, strain YCK3, stronger effect = lower value 0.482 | locus YER133W, strain GLC7, stronger effect = lower value 0.446 | locus YFL009W, strain cdc4, stronger effect = lower value 0.872 | locus YFR019W, strain FAB1, stronger effect = lower value 0.541 | locus YGR040W, strain KSS1, stronger effect = lower value 0.505 | locus YGR052W, strain FMP48, stronger effect = lower value 0.487 | locus YGR092W, strain DBF2, stronger effect = lower value 0.305 | [7] 0.139 | locus YHR079C, strain IRE1, stronger effect = lower value 0.244 | locus YHR082C, strain KSP1, stronger effect = lower value 0.465 | locus YHR205W, strain SCH9, stronger effect = lower value 0.21 | locus YJL095W, strain BCK1, stronger effect = lower value 0.243 | locus YJL157C, strain FAR1, stronger effect = lower value 0.543 | locus YJR016C, strain ILV3, stronger effect = lower value 0.892 | locus YJR066W, strain TOR1 (second series), stronger effect = lower value 0.239 | locus YJR066W, strain TOR1, stronger effect = lower value 0.309 | locus YKL067W, strain YNK1, stronger effect = lower value 0.631 | locus YKL101W, strain HSL1, stronger effect = lower value 0.593 | locus YKL193C, strain SDS22, stronger effect = lower value 0.887 | locus YKL203C, strain TOR2, stronger effect = lower value 0.384 | locus YLR113W, strain HOG1, stronger effect = lower value 0.348 | locus YLR133W, strain CKI1, stronger effect = lower value 0.659 | locus YLR403W, strain SFP1, stronger effect = lower value 0.419 | locus YML070W, strain DAK1, stronger effect = lower value 0.556 | locus YMR205C, strain PFK2 (second series), stronger effect = lower value 0.684 | locus YMR277W, strain FCP1, stronger effect = lower value 0.881 | locus YNL006W, strain LST8, stronger effect = lower value 0.896 | locus YNL020C, strain ARK1, stronger effect = lower value 0.579 | locus YNL161W, strain CBK1, stronger effect = lower value 0.894 | locus YNL183C, strain NPR1, stronger effect = lower value 0.37 | locus YNL207W, strain RIO2, stronger effect = lower value 0.854 | locus YNL307C, strain MCK1 (second series), stronger effect = lower value 0.38 | locus YOL078W, strain AVO1, stronger effect = lower value 0.879 | locus YOL136C, strain PFK27, stronger effect = lower value 0.542 | locus YOR119C, strain RIO1, stronger effect = lower value 0.463 | locus YOR231W, strain MKK1, stronger effect = lower value 0.276 | locus YOR329C, strain SCD5, stronger effect = lower value 0.899 | locus YPL031C, strain PHO85, stronger effect = lower value 0.395 | locus YPL153C, strain RAD53, stronger effect = lower value 0.398 | locus YPL204W, strain HRR25, stronger effect = lower value 0.425 | locus YPL256C, strain CLN2, stronger effect = lower value 0.368 | strain TSCII, stronger effect = lower value 0.878
inactive: locus YAR019C, strain CDC15, stronger effect = lower value 0.896 | locus YBL105C, strain PKC1, stronger effect = lower value 0.917 | locus YBR135W, strain CKS1, stronger effect = lower value 0.9 | locus YBR136W, strain MEC1, stronger effect = lower value 0.921 | locus YBR160W, strain CDC28, stronger effect = lower value 0.903 | locus YDL017W, strain CDC7, stronger effect = lower value 0.923 | locus YDL028C, strain MPS1, stronger effect = lower value 0.916 | [3] 0.94 | locus YDL108W, strain KIN28, stronger effect = lower value 0.914 | locus YDR052C, strain DBF4, stronger effect = lower value 0.913 | locus YDR226W, strain ADK1, stronger effect = lower value 0.899 | locus YFL029C, strain CAK1, stronger effect = lower value 0.889 | locus YFR003C, strain YPI1, stronger effect = lower value 0.919 | locus YFR028C, strain CDC14, stronger effect = lower value 0.916 | locus YIL147C, strain SLN1, stronger effect = lower value 0.91 | locus YJL128C, strain PBS2, stronger effect = lower value 0.977 | locus YKL048C, strain ELM1, stronger effect = lower value 0.821 | locus YMR001C, strain CDC5, stronger effect = lower value 0.891 | locus YNL222W, strain SSU72, stronger effect = lower value 0.913 | locus YOR061W, strain CKA2, stronger effect = lower value 0.731 | locus YPL209C, strain IPL1, stronger effect = lower value 0.902 | locus YPR025C, strain CCL1, stronger effect = lower value 0.898 | locus YPR106W, strain ISR1, stronger effect = lower value 0.947 | locus YPR111W, strain DBF20, stronger effect = lower value 0.936 | strain NNK1, stronger effect = lower value 0.917
